D1 antagonist = antagonists of human D1 dopamine receptor; HEK293 TREx D1 cells, calcium flux, dopamine EC80; stronger effect = lower value; activity change, negative = inhibition, % at 10 µM; 360,000 tested, 3.2% active; in the data active means activity change below about -30%
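Inducible Hek293 Trex D1 cells (tetracycline, overnight, 30 C). Calcium dye 30–90 min RT. Antagonist mode: EC80 dopamine added after 180 s compound read.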
D1 ag = human D1 receptor agonism | HEK293 T-REx D1 cells, calcium flux, agonist mode | activation, % at 2 µM | 360,000 tested, 1% active; in the data active means activation above about 30%
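Tetracycline-induced HEK293 TREx D1 cells, force-coupled to calcium signalling, were dye-loaded with a no-wash calcium kit. Compound was pin-added after a 10 s baseline. Fluorescence was read kinetically at 1 cycle/s for 180 s, with calcium rises flagged as agonism.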
D1 PAM = potentiators of human D1 dopamine receptor; P21728; HEK293 TREx D1 cells, calcium flux, dopamine EC20 potentiation; potentiation, % at 10 µM; 360,000 tested, 0.036% active; AID 504651; in the data active means potentiation above about 30%
TRPV1 PAM = enhances activation of the human vanilloid receptor TRPV1. Q8NER1. TRPV1-expressing cells, Fluo-8 calcium influx, capsaicin EC20 potentiation. 320,000 tested, 0.02% active. potentiation, % at 8.33 µM. AID 540277; in the data active means potentiation above about 80%; inconclusive means between about 30% and that limit
Target sequence (Q8NER1 whole entry, looked up): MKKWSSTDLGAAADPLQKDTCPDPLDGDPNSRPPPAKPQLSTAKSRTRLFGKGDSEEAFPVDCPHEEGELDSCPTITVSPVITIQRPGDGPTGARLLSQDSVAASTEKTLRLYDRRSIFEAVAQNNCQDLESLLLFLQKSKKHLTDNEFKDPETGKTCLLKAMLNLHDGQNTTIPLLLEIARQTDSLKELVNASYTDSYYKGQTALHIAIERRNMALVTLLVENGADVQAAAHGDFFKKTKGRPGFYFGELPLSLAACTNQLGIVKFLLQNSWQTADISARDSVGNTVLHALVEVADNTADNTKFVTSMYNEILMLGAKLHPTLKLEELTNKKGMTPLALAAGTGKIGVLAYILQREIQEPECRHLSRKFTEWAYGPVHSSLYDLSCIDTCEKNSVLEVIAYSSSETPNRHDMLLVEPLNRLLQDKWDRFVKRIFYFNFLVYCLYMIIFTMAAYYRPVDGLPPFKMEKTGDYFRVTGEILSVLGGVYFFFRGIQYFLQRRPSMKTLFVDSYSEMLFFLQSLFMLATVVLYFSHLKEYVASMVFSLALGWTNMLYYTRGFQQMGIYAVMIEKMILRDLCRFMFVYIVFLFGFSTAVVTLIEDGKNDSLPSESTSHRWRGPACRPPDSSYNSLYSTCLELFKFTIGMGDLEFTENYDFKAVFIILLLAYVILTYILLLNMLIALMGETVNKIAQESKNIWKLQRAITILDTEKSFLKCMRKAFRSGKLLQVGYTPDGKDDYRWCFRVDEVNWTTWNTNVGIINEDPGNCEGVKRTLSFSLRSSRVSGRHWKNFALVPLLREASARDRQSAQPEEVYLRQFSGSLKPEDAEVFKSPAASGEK
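TRPV1-expressing cells were cultured overnight at 35.5C and loaded with Fluo-8 calcium dye for 40 to 90 min at room temperature. After a 10 s baseline, compound was added and calcium influx was read kinetically for 3 min (ex 480/em 520 nm).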
TRPV1 ag = activates the human vanilloid receptor TRPV1. Q8NER1. TRPV1-expressing cells, Fluo-8 calcium influx, agonist mode. activation, % at 8.33 µM. 320,000 tested, 0.19% active; in the data active means activation above about 80%; inconclusive means between about 30% and that limit
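Fluo-8 calcium influx in TRPV1-expressing cells, kinetic read (ex 480/em 520 nm). Compound added and read 3 min for agonist activity, followed by capsaicin at EC20 final and 2 min further read for enhancement.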
Of the large screens only hits and unclear results are named; the others gave an inactive call; ! = a repeat was not active. Sampled rows, rich in hits. Any-hit rate of the full collection: about 4.2%.

Cc1nn(CC(=O)O)c(C)c1[N+](=O)[O-]	none
NC(=O)c1cc(Cl)cn(-c2ccccc2)c1=O	D1 antagonist -48 (no result: D1 PAM)
COc1cc(NC(=O)CN2C(=O)C(c3ccc(C)cc3)=NC23CCCCC3)cc(OC)c1	none (no result: TRPV1 PAM, TRPV1 ag)
Cc1c(Cl)cccc1NC(=S)NC1CCN(Cc2ccccc2)CC1	D1 antagonist -33
CC1(C)CC(=O)C(N=Nc2ccc(F)cc2)=C(O)C1	D1 antagonist -42
COCc1cc(C)nc(SCC(=O)N2CCC(C)CC2)c1C#N	D1 antagonist -57
S=C(Nc1ccccc1Cl)NC1CCN(Cc2ccccc2)CC1	none
O=[N+]([O-])c1ccc(N(c2ccccc2)c2ccccc2)cc1	D1 ag 42
CC1CCc2cc(F)ccc2N1C(=O)CSc1nnc2c(n1)[nH]c1ccc(F)cc12 (stereo not given)	D1 antagonist -36.5
C[C@]12CCC(O)CC1CCC1C2CC[C@]2(C)C(c3cc(C(F)(F)F)n[nH]3)CCC12 (stereo not given in full)	D1 ag 43, TRPV1 PAM inconclusive
Clc1cc2c(c(CSc3nc4ccccc4n4cccc34)c1)OCOC2	D1 antagonist -47
CCOc1ccccc1CN1CCCC(C(=O)Nc2cccc(-n3cccn3)c2)C1 (stereo not given)	D1 antagonist -64, D1 ag 49
CCc1ccc(NC(=O)c2[nH]c(C)c(C(C)=O)c2C)cc1	D1 antagonist -39
NC1=NC(=O)/C(=C/c2ccsc2)S1	D1 antagonist -33
Cc1cc(C(=O)N/N=C/c2cccc([N+](=O)[O-])c2)c(C)n1-c1ccccc1	TRPV1 ag 89
CCC12CN3CC(C)(CN(C1)C3c1c[nH]c3ccccc13)C2=O (stereo not given)	none (no result: TRPV1 PAM, TRPV1 ag)
C#CCOCCOCCOCCNc1nc(N2CCN(C(=O)[C@H](Cc3cc4ccccc4[nH]3)n3cc([C@@H](N)C(C)CC)nn3)CC2)nc(N2CCN(C(=O)[C@H](CCCCN)n3cc([C@@H](N)CO)nn3)CC2)n1 (stereo not given in full)	D1 antagonist -35
COc1ccc(-c2c(-c3ccccc3)c(C(=O)C(=O)NCCCN(C)C)n3ccc4cc(OC)c(OC)cc4c23)cc1OC	D1 antagonist -47
COc1ccc(CC(=O)OCC(=O)N2CCN(S(=O)(=O)c3ccc(C)cc3C)CC2)cc1	D1 antagonist -90
Cc1ccc(C(=O)CC2(O)C(=O)N(Cc3ccccc3Cl)c3ccccc32)o1 (stereo not given)	D1 antagonist -31
COc1ccc(/C=C/C(=O)c2ccc(O)cc2)cc1COc1ccc(F)cc1	TRPV1 ag inconclusive
Cc1[nH]c2ccccc2c1/C=N/NC(=O)CCC(=O)Nc1ccccc1	D1 antagonist -47.6
CCOC(=O)c1cc(C#N)c(Oc2ccc(F)cc2)nc1-c1ccccc1	D1 antagonist -35, TRPV1 ag inconclusive
COc1cccc(/C=N/Nc2snc(SC)c2C#N)c1O	D1 antagonist -41, D1 ag 37
CCOC(=O)c1c(C)oc2c1c(C(c1ccccc1)N1CCOCC1)c(O)c1ccccc12 (stereo not given)	none
Cc1ccc(C(=O)Nc2ccc3ncccc3c2)cc1	TRPV1 ag inconclusive
O=C(CSc1nccn1Cc1ccc2c(c1)OCO2)Nc1ccccc1F	none (no result: TRPV1 PAM, TRPV1 ag)
COc1cc(-c2cc(OC)c3c(C)oc(C)c3c(=O)c2)ccc1OC(=O)c1cccc(C)c1	none (no result: TRPV1 PAM, TRPV1 ag)
Cc1ccc(S(=O)(=O)N2CCOCC2)cc1NC(=O)CSc1nnc(C2CC2)n1C1CC1	none
COc1ccc(C(=O)C2CCCN(Cc3cn[nH]c3-c3ccc(F)cc3)C2)cc1OC (stereo not given)	none
CCn1cc(/C=C(\NC(=O)c2ccccc2Cl)C(=O)NCCCn2ccnc2)c2ccccc21	none (no result: TRPV1 PAM, TRPV1 ag)
COc1ccc(S(=O)(=O)N(CC(=O)NCCSc2ccc(C)cc2)c2ccc(C)cc2)cc1	D1 ag 56 (no result: TRPV1 PAM, TRPV1 ag)
COc1ccc(S(=O)(=O)N2CCN(Cc3nc4ccc(C)cc4o3)CC2)cc1Cl	none (no result: TRPV1 PAM, TRPV1 ag)
CN1CCN(C(=S)Nc2ccc([N+](=O)[O-])cc2)CC1	D1 antagonist -33
CCN(c1ccccc1)S(=O)(=O)c1ccc2c(c1)CC(C)N2C(=O)C1CC1 (stereo not given)	D1 antagonist -31.6
CCCCCn1c(=O)[nH]c2cc(C(=O)NCc3ccc(OC)cc3)ccc2c1=O	none (no result: TRPV1 PAM, TRPV1 ag)
COc1ccc(-c2nnc(SCC(=O)NC3CCCC3)nc2-c2ccc(OC)c(OC)c2)cc1OC	none (no result: TRPV1 PAM, TRPV1 ag)
CCN(CC)CCCNC(=O)CSc1nc2nc(C)c(Cc3ccccc3C)c(C)n2n1	none (no result: TRPV1 PAM, TRPV1 ag)
CN(C)c1ccc(/C=C2/NC(=O)NC2=O)cc1	none
CN(C)c1ccc(/C=C/c2cc[n+](C)cc2)cc1	none
CCc1nnc(SCc2cccc(Cl)c2)c2cc3sccc3n12	none (no result: TRPV1 PAM, TRPV1 ag)
CC1=C(C(=O)OC(C)C)C(c2cccs2)NC(=O)N1 (stereo not given)	none
CC(C)(C)c1cc(CCC(=O)NNC(=S)NC(=O)c2ccccc2)cc(C(C)(C)C)c1O	D1 antagonist -66, D1 ag 133
O=C1C(=O)N(C2CCN(C(=O)c3ccc(Cl)cc3)CC2)CCN1Cc1ccc(F)cc1	none (no result: TRPV1 PAM, TRPV1 ag)
O=C(NCCCn1ccnc1)c1ccc(NS(=O)(=O)c2ccc(Cl)c(Cl)c2)cc1	D1 ag 34
Cc1ccc(-n2cc(CNCCN3CCOC3=O)c(-c3cccc(C)c3)n2)cc1	none
O=C(NNC(=S)NC(=O)c1ccc(Br)cc1)c1cccc([N+](=O)[O-])c1	D1 ag 32
Cc1ccc(C)c(NC(=S)NNC(=O)c2ccco2)c1	D1 antagonist -35
CC(=O)Cc1nsc(NC(=O)c2ccccc2)n1	none
CCc1ccccc1OC[C@@H](O)CN[C@H]1CCCc2ccccc21	D1 antagonist -52, D1 ag 97
Cc1c(C)n(C)c2ccc(C(=O)NCCc3ccc(Cl)cc3)cc12	D1 antagonist -59 (no result: TRPV1 PAM, TRPV1 ag)
CC(=O)Nc1cccc(C(=O)/C=C/c2ccco2)c1	none
Cc1nc(CSc2nsc(/C=C/N(C)C)c2C#N)cs1	D1 ag 31
CCc1cccc(-n2c(=O)c3cccnc3n2CC(=O)Nc2ccc(OC)c(Cl)c2)c1	D1 antagonist -63.2 (no result: TRPV1 PAM, TRPV1 ag)
Cc1ccc(S(=O)(=O)N(CC(=O)Nc2ccc(F)cc2F)Cc2ccc(F)cc2)cc1	none (no result: TRPV1 PAM, TRPV1 ag)
Cc1ccc(C)c(S(=O)(=O)c2cn(Cc3ccccc3)c3cc(N4CCCC4)c(F)cc3c2=O)c1	D1 antagonist -35 (no result: TRPV1 PAM, TRPV1 ag)
Cc1ccc(NC(=O)Nc2cccs2)c(C)c1	D1 antagonist -41 (no result: TRPV1 PAM, TRPV1 ag)
CC(=O)Nc1sc(N/N=C\c2ccc(O)cc2)nc1-c1cccs1	none
CN1CCc2c(sc3c2C(=O)NC(c2ccc(OC(=O)c4ccccc4)cc2)N3)C1 (stereo not given)	D1 ag 114 (no result: TRPV1 PAM, TRPV1 ag)
CCC(C)Nc1sc(S(=O)(=O)CC)nc1S(=O)(=O)c1ccc(C)cc1 (stereo not given)	none (no result: TRPV1 PAM, TRPV1 ag)
O=C(CCN1CCOCC1)N1c2ccccc2Sc2ccc(Cl)cc21	none
CCc1ccc(NC(=O)CNCc2ccc(OC)c(OC)c2)cc1	TRPV1 ag 85

Screens (PubChem)
